# Laboratory results: the supplement of paper PMC3545927
# The other results are listed elsewhere or left out. How many sequences the whole screen found active is unknown.
# Target: furin, P09958
# Assay: furin cleavage Z-score vs untreated control; higher = more cleavage, active = 3.5 or more, inactive = 1 or less, 8 variable residues between constant flanks
# How it was run: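 The cleavage Z-score is the log read count relative to furin-free reactions, lowess-adjusted and scaled by median absolute deviation. Counts came from sequencing DNA released from bead-bound 8-mer peptide–cDNA fusions after digestion with purified furin for 7.5, 15 or 30 min.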
# 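Note: purified furin at 1:10 enzyme:substrate in 50 mM HEPES pH 7.5.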
# Sequence of furin, P09958 (P09958 whole entry): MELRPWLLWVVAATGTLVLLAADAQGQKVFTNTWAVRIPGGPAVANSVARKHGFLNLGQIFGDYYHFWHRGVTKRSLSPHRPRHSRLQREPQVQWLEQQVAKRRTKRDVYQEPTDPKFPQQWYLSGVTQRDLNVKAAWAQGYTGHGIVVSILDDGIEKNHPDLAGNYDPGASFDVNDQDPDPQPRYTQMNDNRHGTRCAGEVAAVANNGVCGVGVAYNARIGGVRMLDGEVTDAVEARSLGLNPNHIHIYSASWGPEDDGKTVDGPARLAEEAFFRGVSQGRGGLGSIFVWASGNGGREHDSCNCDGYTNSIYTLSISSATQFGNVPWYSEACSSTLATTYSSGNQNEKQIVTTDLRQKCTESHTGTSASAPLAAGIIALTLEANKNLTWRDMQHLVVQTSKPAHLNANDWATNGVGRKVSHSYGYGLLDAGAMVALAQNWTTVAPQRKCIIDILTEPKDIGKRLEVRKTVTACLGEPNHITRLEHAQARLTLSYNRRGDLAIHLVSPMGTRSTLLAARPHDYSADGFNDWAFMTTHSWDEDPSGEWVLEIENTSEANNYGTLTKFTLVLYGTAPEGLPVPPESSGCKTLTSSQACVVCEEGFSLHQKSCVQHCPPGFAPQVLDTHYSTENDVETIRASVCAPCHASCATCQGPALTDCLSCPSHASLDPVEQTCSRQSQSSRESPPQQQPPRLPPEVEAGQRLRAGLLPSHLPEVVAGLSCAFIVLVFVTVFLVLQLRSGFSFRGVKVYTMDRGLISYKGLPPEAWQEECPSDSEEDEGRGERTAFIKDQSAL
Sequence,furin cleavage Z-score (7.5 min),furin cleavage Z-score (15 min),furin cleavage Z-score (30 min)
CADNMEECSQAGNASASA [HC1821],-1.18 (inactive),-0.208 (inactive),-1.08 (inactive)
CALAVAVEPVAGNASASA [HC644],0.342 (inactive),-1.7 (inactive),-0.692 (inactive)
CAANLLWRQEAGNASASA [HC1275],1.65,1.09,0.698 (inactive)
CARNKRNSKMAGNASASA [FU4],5.8 (active),8.1 (active),7.99 (active)
CARAPRSVGGAGNASASA [FS-1886],-0.25 (inactive),0.302 (inactive),0.769 (inactive)
CARNKRQSKSAGNASASA [FS-3009],3.6 (active),6.73 (active),6.06 (active)
CARAKRGNIHAGNASASA [FS-2250],0.0194 (inactive),0.245 (inactive),1.46
CARNKRLSISAGNASASA [FS-3007],0.116 (inactive),-1.14 (inactive),0.746 (inactive)
CARNKRNSKMAGNASASA [FS-2397],6.32 (active),8.34 (active),7.25 (active)
CARAKRAVSHAGNASASA [FS-2544],7.56 (active),8.33 (active),7.62 (active)
CADIYHSVSHAGNASASA [HC1650],-2.02 (inactive),-1.09 (inactive),-0.935 (inactive)
CARAKRSPKHAGNASASA [FS-2639],5.3 (active),6.19 (active),6.5 (active)
CARNKRIWASAGNASASA [FS-2728],0.843 (inactive),1.63,-0.176 (inactive)
CANVCCSMSYAGNASASA [HC2001],0.0522 (inactive),1.55,1.28
CAMHLQGPEDAGNASASA [NG10],0.395 (inactive),-0.679 (inactive),-0.939 (inactive)
CALAAKLVALAGNASASA [HC862],1.87,-0.745 (inactive),0.749 (inactive)

Sequence,furin cleavage Z-score (7.5 min),furin cleavage Z-score (15 min),furin cleavage Z-score (30 min)
CAPVVHGCPLAGNASASA [HC1315],-0.719 (inactive),-0.657 (inactive),-0.124 (inactive)
CAVCGAPPCVAGNASASA [HC442],1.21,0.519 (inactive),0.314 (inactive)
CAEVVTKTWVAGNASASA [HC151],-0.0944 (inactive),0.88 (inactive),-0.37 (inactive)
CAEVAASCGGAGNASASA [HC567],-0.691 (inactive),-0.994 (inactive),-0.368 (inactive)
CAHRFAPPCKAGNASASA [HC1226],-2.1 (inactive),-0.755 (inactive),0.739 (inactive)
CARAKRSVHFAGNASASA [FS-2640],-0.56 (inactive),-0.574 (inactive),1.29
CARAKRSSKMAGNASASA [FS-3181],5.7 (active),7.55 (active),8.74 (active)
CARAKKGLGMAGNASASA [FS-2128],1.05,0.216 (inactive),0.932 (inactive)
CATTPCSGMWAGNASASA [HC1906],0.488 (inactive),0.804 (inactive),-1.44 (inactive)
CAHPVTKYIMAGNASASA [HC980],-1.79 (inactive),0.202 (inactive),-0.88 (inactive)
CAPAKRPKRKAGNASASA [FS-1470],11.2 (active),12 (active),9.89 (active)
CAPRPISYLKAGNASASA [HC738],0.812 (inactive),1.42,0.555 (inactive)
CAPAQRTKRKAGNASASA [FS-836],10.3 (active),11.5 (active),9.82 (active)
CAPTARPKRKAGNASASA [FS-913],4.97 (active),4.54 (active),4.32 (active)
CAKAEREKRKAGNASASA [FS-807],0.64 (inactive),0.758 (inactive),1.86
CAAFRRGVTKAGNASASA [FS-1876],-0.242 (inactive),-0.144 (inactive),-1.52 (inactive)
